Results published in PubChem BioAssay AID1159580 (chemical genetic matrix, 2015).
About 2,000 (36%) of roughly 5,500 compounds were called active. Not shown: some 18% with an inconclusive outcome. No stated cut-off is given here; in the data, active means normalized growth mostly below about 0.91 (no sharp cut-off); inconclusive means no clear call, values can overlap the other calls; inactive means mostly above about 0.92. The list shows a part of the results.

Test: chemical genetic growth profiling, strain panel (AID 1159580);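 further: tested at 20 µM; growth read once vehicle control cultures reached saturation at 30 °C; 1 = growth at the plate median or of vehicle wells; lower values mean less growth of the strain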
Details: growth OD

Measured: normalized growth

CN(C)CC/C=C1/c2ccccc2COc2ccccc21
inactive: S. cerevisiae deletion strains, locus YKL068W, hits give low values 1.02 | S. cerevisiae deletion strains, locus YKL085W, strain MDH1 (second series), hits give low values 1 | S. cerevisiae deletion strains, locus YKL085W, strain MDH1, hits give low values 1 | S. cerevisiae deletion strains, locus YKL160W, strain elf1, hits give low values 1.01 | S. cerevisiae deletion strains, locus YKL190W, strain CNB1, hits give low values 1.02 | S. cerevisiae deletion strains, locus YKR001C, strain vps1, hits give low values 1 | S. cerevisiae deletion strains, locus YKR026C, strain gcn3, hits give low values 1.03 | S. cerevisiae deletion strains, locus YKR091W, strain srl3, hits give low values 1.02 | S. cerevisiae deletion strains, locus YLL001W, strain dnm1, hits give low values 1.01 | S. cerevisiae deletion strains, locus YLL026W, hits give low values 1.02 | S. cerevisiae deletion strains, locus YLL041C, strain sdh2, hits give low values 1.03 | S. cerevisiae deletion strains, locus YLR027C, strain aat2, hits give low values 1.02 | S. cerevisiae deletion strains, locus YLR039C, strain RIC1, hits give low values 1.15 | S. cerevisiae deletion strains, locus YLR058C, strain SHM2, hits give low values 1.01 | S. cerevisiae deletion strains, locus YLR102C, strain apc9, hits give low values 1.01 | S. cerevisiae deletion strains, locus YLR113W, strain HOG1, hits give low values 1.09 | S. cerevisiae deletion strains, locus YLR221C, strain rsa3, hits give low values 1.01 | S. cerevisiae deletion strains, locus YLR258W, strain gsy2, hits give low values 1.02 | S. cerevisiae deletion strains, locus YLR262C, strain YPT6 (second series), hits give low values 1.09 | S. cerevisiae deletion strains, locus YLR262C, strain YPT6, hits give low values 1.14 | S. cerevisiae deletion strains, locus YLR268W, strain sec22, hits give low values 1.02 | S. cerevisiae deletion strains, locus YLR320W, strain mms22, hits give low values 1.01 | S. cerevisiae deletion strains, locus YLR330W, strain CHS5, hits give low values 1.01 | S. cerevisiae deletion strains, locus YLR342W, strain FKS1 (second series), hits give low values 1 | S. cerevisiae deletion strains, locus YLR342W, strain FKS1, hits give low values 1.01 | S. cerevisiae deletion strains, locus YLR357W, strain rsc2, hits give low values 1.02 | S. cerevisiae deletion strains, locus YLR370C, strain arc18, hits give low values 1.02 | S. cerevisiae deletion strains, locus YLR371W, strain rom2, hits give low values 1.01 | S. cerevisiae deletion strains, locus YLR384C, strain iki3, hits give low values 1.03 | S. cerevisiae deletion strains, locus YLR418C, strain cdc73, hits give low values 0.996 | S. cerevisiae deletion strains, locus YML016C, strain PPZ1, hits give low values 1 | S. cerevisiae deletion strains, locus YML032C, strain rad52, hits give low values 1.02 | S. cerevisiae deletion strains, locus YML120C, strain ndi1, hits give low values 1.04 | S. cerevisiae deletion strains, locus YML124C, strain tub3, hits give low values 1.02 | S. cerevisiae deletion strains, locus YMR058W, strain fet3, hits give low values 1.01 | S. cerevisiae deletion strains, locus YMR078C, strain ctf18, hits give low values 1.03 | S. cerevisiae deletion strains, locus YMR125W, strain sto1, hits give low values 1.02 | S. cerevisiae deletion strains, locus YMR129W, hits give low values 1.02 | S. cerevisiae deletion strains, locus YMR205C, strain PFK2, hits give low values 1.04 | S. cerevisiae deletion strains, locus YMR223W, strain ubp8, hits give low values 1.03 | S. cerevisiae deletion strains, locus YMR231W, strain pep5, hits give low values 1.03 | S. cerevisiae deletion strains, locus YMR263W, strain SAP30, hits give low values 1 | S. cerevisiae deletion strains, locus YMR307W, strain GAS1, hits give low values 1.05 | S. cerevisiae deletion strains, locus YNL067W, strain RPL9B, hits give low values 1.01 | S. cerevisiae deletion strains, locus YNL071W, strain lat1, hits give low values 1.02 | S. cerevisiae deletion strains, locus YNL128W, strain TEP1, hits give low values 1.01 | S. cerevisiae deletion strains, locus YNL153C, strain GIM3, hits give low values 0.997 | S. cerevisiae deletion strains, locus YNL183C, strain NPR1, hits give low values 0.989 | S. cerevisiae deletion strains, locus YNL209W, strain ssb2, hits give low values 0.985 | S. cerevisiae deletion strains, locus YNL233W, strain BNI4, hits give low values 1.01 | S. cerevisiae deletion strains, locus YNL248C, strain rpa49, hits give low values 1.01 | S. cerevisiae deletion strains, locus YNL250W, strain rad50, hits give low values 1.04 | S. cerevisiae deletion strains, locus YNL271C, strain bni1, hits give low values 1.01 | S. cerevisiae deletion strains, locus YNL298W, strain CLA4, hits give low values 1.02 | S. cerevisiae deletion strains, locus YNL307C, strain MCK1, hits give low values 1.03 | S. cerevisiae deletion strains, locus YNL322C, strain KRE1 (second series), hits give low values 1.02 | S. cerevisiae deletion strains, locus YNL322C, strain KRE1, hits give low values 1.02 | S. cerevisiae deletion strains, locus YNR049C, strain mso1, hits give low values 1.02 | S. cerevisiae deletion strains, locus YNR052C, strain pop2, hits give low values 1.02 | S. cerevisiae deletion strains, locus YOL006C, strain TOP1, hits give low values 0.974 | S. cerevisiae deletion strains, locus YOL012C, strain htz1 1.18 | S. cerevisiae deletion strains, locus YOL147C, strain pex11, hits give low values 1.01 | S. cerevisiae deletion strains, locus YOR001W, strain rrp6, hits give low values 1.02 | S. cerevisiae deletion strains, locus YOR061W, strain CKA2, hits give low values 1 | S. cerevisiae deletion strains, locus YOR069W, strain VPS5, hits give low values 1.01 | S. cerevisiae deletion strains, locus YOR070C, strain gyp1, hits give low values 1.02 | S. cerevisiae deletion strains, locus YOR080W, strain dia2, hits give low values 1.03 | S. cerevisiae deletion strains, locus YOR083W, strain WHI5, hits give low values 0.99 | S. cerevisiae deletion strains, locus YOR106W, strain vam3, hits give low values 1.02 | S. cerevisiae deletion strains, locus YOR136W, strain idh2, hits give low values 1.03 | S. cerevisiae deletion strains, locus YOR144C, strain elg1, hits give low values 1.01 | S. cerevisiae deletion strains, locus YOR184W, strain ser1, hits give low values 1.05 | S. cerevisiae deletion strains, locus YOR231W, strain MKK1, hits give low values 1.07 | S. cerevisiae deletion strains, locus YOR265W, strain rbl2, hits give low values 1.03 | S. cerevisiae deletion strains, locus YOR270C, strain vph1, hits give low values 1.02 | S. cerevisiae deletion strains, locus YOR290C, strain snf2, hits give low values 1.01 | S. cerevisiae deletion strains, locus YOR316C, strain cot1, hits give low values 1.01 | S. cerevisiae deletion strains, locus YPL051W, strain arl3, hits give low values 1.01 | S. cerevisiae deletion strains, locus YPL055C, strain LGE1, hits give low values 0.981 | S. cerevisiae deletion strains, locus YPL078C, strain atp4, hits give low values 1.02 | S. cerevisiae deletion strains, locus YPL106C, strain sse1, hits give low values 1.02 | S. cerevisiae deletion strains, locus YPL240C, strain hsp82, hits give low values 1.02 | S. cerevisiae deletion strains, locus YPL241C, strain CIN2, hits give low values 1.01 | S. cerevisiae deletion strains, locus YPL256C, strain CLN2, hits give low values 1.04 | S. cerevisiae deletion strains, locus YPR119W, strain clb2, hits give low values 1.01 | S. cerevisiae deletion strains, locus YPR141C, strain kar3, hits give low values 1.01 | S. cerevisiae deletion strains, locus YPR163C, strain tif3, hits give low values 1.01 | S. cerevisiae deletion strains, locus YPR167C, strain met16, hits give low values 1.02 | S. cerevisiae deletion strains, strain wtn01, hits give low values 1.03 | S. cerevisiae strains, strain wild type, hits give low values 1.01
